Laboratory results from PubChem BioAssay.

These compounds were tested on Noggin (protein binding on small-molecule microarray) (assay: Noggin binders on small-molecule microarray, primary screen, biochemical, 635/667 nm fluorescence (AID 1095;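 also: score merges 667 nm feature fluorescence with signal to noise over triplicate slides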)). Conditions: 635 nm fluorescence, higher = more signal.

| SMILES | composite z-score |
| --- | --- |
| COC(=O)c1c(CC[C@@H](CO)NC(=O)NCCc2c[nH]c3ccccc23)oc(C(=O)Cc2ccccc2)c1C(=O)OC | 0.145 |
| CC(C)[Si](C#CCCCC#N)(Oc1ccccc1Br)C(C)C | 0.506 |
| COc1cc(CO)cc(I)c1O[C@H]1C=C(C(=O)NCCO)C[C@@H](N(C(=O)c2cc3ccccc3oc2=O)C2CCCCCC2)[C@@H]1O | 0.437 |
| C=CCC(OC(C)=O)[C@@H]1[C@@H](N(Cc2ccc(-c3cccc(C(F)(F)F)c3)o2)C(=O)c2cccc3ccccc23)c2cc(OCCCO)ccc2N1C(=O)Cc1ccc2ccccc2c1 (stereo partly specified) | 0.01 |
| CC(c1ccccc1)C(O)C1C=CC2C(=O)N(C)C(=O)C2N1NC(=O)OC(C)(C)C (stereo unspecified) | 0.01 |
| COc1ccc(CCNC(=O)[C@@]2(C)c3ccccc3C(=O)N(c3ccc(C)cn3)[C@H]2c2ccc(CO)cc2)cc1 | -0.704 |
| C#CCNCc1ccccc1 | 0.235 |
| CC[C@@H]1C=C(C(=O)O)[C@H](c2ccc(C)cc2)N1S(=O)(=O)c1ccc(C)cc1 | 0.634 |
| COCCCNC(=O)[C@@H]1c2ccccc2C(=O)N(Cc2ccccc2OC)[C@H]1c1ccc(CO)cc1 | 1.68 |
| C=CCOC(=O)[C@H]1[C@@H]2C(=O)O[C@@H](c3ccccc3)[C@@H](c3ccccc3)N2[C@@H](c2ccc(OCCOC(=O)[C@@H]3C[C@@H]4C(=O)N5CCC[C@H]5C(=O)N4[C@@H]3c3cccc(OCCO)c3)cc2)[C@]12C(=O)Nc1ccc(I)cc12 | 1.86 |
| CC(=O)NCCCC[C@@H]1NC(=O)[C@H]2C[C@@H](C(=O)O)[C@@H](c3ccc(O)cc3)N2C1=O | 1.67 |
| CCCC=C(CCC)[C@@H](NS(=O)(=O)c1ccc(Cl)cc1)c1ccc(C(=O)OC)cc1 | -0.392 |
| [N-]=[N+]=NCc1ccccc1[C@@H]1OC(c2ccc(OCCCO)cc2)=N[C@]1(CCS(=O)(=O)c1ccccc1)C(=O)N1CCCCC1 | 0.36 |
| C=CCC(OC(C)=O)[C@@H]1[C@@H](N(Cc2ccc(-c3ccccc3)cc2)C(=O)Cc2ccc(F)cc2)c2cc(OCCCO)ccc2N1C(=O)c1ccc2ccccc2c1 (stereo partly specified) | 0.289 |
| CCCCCCCCCCC(O)C1C=CC2C(=O)NC(=O)C2N1Nc1ccc(Cl)cc1Cl (stereo unspecified) | -0.729 |
| COc1ccc([Si](C)(C)[C@@H]2[C@@H](CCn3cc(CCO)nn3)O[C@]3(C(=O)N(Cc4cccc(N5C(=O)c6cccc7cccc5c67)c4)c4ccccc43)[C@H]2C)cc1 | 1.14 |
| COCCCNC(=O)[C@@]1(CCS(=O)(=O)c2ccccc2)N=C(c2ccc(OCCCO)cc2)O[C@H]1c1ccccc1N=[N+]=[N-] | 0.908 |
| O[C@@H](Cc1ccccc1)[C@@H](/C=C/C1CC1)NCc1cccc(Cl)c1 | -1.08 |

| SMILES | composite z-score |
| --- | --- |
| CCC(CC)C(O)C1C=CC2C(=O)N(c3ccccc3)C(=O)C2N1Nc1ccccc1 (stereo unspecified) | 0.403 |
| COC(=O)[C@@]1(Cc2ccccc2)[C@H]2c3cc(C(=O)N4CCCC4)n(Cc4ccc(O)c(OC)c4)c3C[C@H]2CN1C(=O)c1ccccc1 | -0.786 |
| COCCCNC(=O)[C@@]1(Cc2ccccc2CN=[N+]=[N-])N=C(c2ccc(OCCCO)cc2)O[C@H]1c1ccccc1CN=[N+]=[N-] | 0.406 |
| COc1ccc(-c2cc3c(c(Cc4ccccc4)n2)[Si](C(C)C)(C(C)C)OC3)cn1 | -0.154 |
| CC(C)(C)OC(=O)CC[C@]1(C(=O)NCCN2CCOCC2)COC(c2ccc(OCCCO)cc2)=N1 | 1.05 |
| CC(C)[Si](C#CCCCC#N)(O[C@H](c1ccccc1)c1cn(Cc2cccc(Cl)c2)nn1)C(C)C | 0.342 |
| COc1ccc(C(=O)Nc2ccc(CN3C(=O)[C@]4(O[C@H](CC(=O)N5CCC[C@H]5CO)[C@@H]([Si](C)(C)c5ccc(OC)cc5)[C@@H]4C)c4ccccc43)cc2)cc1 | 1.35 |
| CC(C)(C)OC(=O)CC[C@@]1(C(=O)N2CCCCC2)N=C(c2ccc(OCCCO)cc2)O[C@@H]1c1ccccc1 | 0.318 |
| O=C1NC(=O)C2C1C=CC(C(O)C1CC=CCC1)N2Nc1ccccn1 (stereo unspecified) | -0.0801 |
| [N-]=[N+]=Nc1ccccc1C[C@]1(C(=O)N2CCCCC2)COC(c2ccc(OCCCO)cc2)=N1 | 0.753 |
| COc1ccc([Si](C)(C)[C@@H]2[C@@H](CC(=O)N3Cc4ccccc4C[C@H]3CO)O[C@]3(C(=O)N(Cc4cccc(N5CCC5=O)c4)c4ccccc43)[C@H]2C)cc1 | 0.954 |
| O=C1C[C@@](C(=O)NCc2ccccc2)(c2ccc([N+](=O)[O-])cc2)[C@@H](c2ccc(CO)cc2)N1CC12CC3CC(CC(C3)C1)C2 | 1.52 |
| CC=CC(O)C1C=CC2C(=O)N(C)C(=O)C2N1N(c1ccccc1)c1ccccc1 (stereo unspecified) | -0.0867 |
| C=C(CCCC)C(=O)CC[C@H](OC(=O)c1cccnc1)c1ccc(OCCO)cc1 | 0.134 |
| CCOC(=O)C1=CCC(c2ccc(F)cc2)N(S(=O)(=O)c2ccc(C)cc2)C1 (stereo unspecified) | -0.0456 |
| O=C1OCCC=C[C@H]2OC34C=CCN(Cn5nnc6ccccc65)C(=O)[C@H]3N(CCO)C(=O)[C@@H]4C12 (stereo partly specified) | -1.26 |
| CC(c1ccccc1)C(O)C1C=CC2C(=O)N(c3ccccc3)C(=O)C2N1Nc1ccccc1 (stereo unspecified) | 0.833 |
| NCCCCCNC(=O)[C@H]1C[C@H]2C(=O)N3CCC[C@H]3C(=O)N2[C@H]1c1ccc(O)cc1 | 0.813 |
